# Data published in PubChem BioAssay AID1159580 (chemical genetic matrix, 2015).
# “And” between values parts separate entries of the source, which are not always exact repeats. Equal entries are not always repeated. The whole screen tested about 5,500 compounds, of which about 2,000 (36%) were called active. Not shown: some 18% with an inconclusive outcome. The list shows a part of the results. A number with no mark means an inactive call. No stated cut-off is given here; in the data, active means normalized growth mostly below about 0.91 (no sharp cut-off); inconclusive means no clear call, values can overlap the other calls; inactive means mostly above about 0.92.
# Test: chemical genetic growth profiling, strain panel (AID 1159580);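 further: tested at 20 µM; growth read once vehicle control cultures reached saturation at 30 °C; 1 = growth at the plate median or of vehicle wells; lower values mean less growth of the strain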
# Settings: growth OD
structure (smiles),measurement,setting,value
O=C1C(=O)c2ccccc2C(O)=C1C1CCC(c2ccc(Cl)cc2)CC1 (configuration not stated),normalized growth,"S. cerevisiae deletion strains, locus YAL013W, strain DEP1, hits give low values",1.01
same,normalized growth,"S. cerevisiae deletion strains, locus YBR021W, strain FUR4, hits give low values",0.992
same,normalized growth,"S. cerevisiae deletion strains, locus YBR229C, strain ROT2, hits give low values",0.985
same,normalized growth,"S. cerevisiae deletion strains, locus YCL029C, strain bik1, hits give low values",0.992
same,normalized growth,"S. cerevisiae deletion strains, locus YDL035C, strain GPR1, hits give low values",0.993
same,normalized growth,"S. cerevisiae deletion strains, locus YDL074C, strain BRE1, hits give low values",0.975
same,normalized growth,"S. cerevisiae deletion strains, locus YDL101C, strain DUN1, hits give low values",0.996
same,normalized growth,"S. cerevisiae deletion strains, locus YDL134C, strain PPH21, hits give low values",0.983
same,normalized growth,"S. cerevisiae deletion strains, locus YDL185W, strain tfp1, hits give low values",1.01
same,normalized growth,"S. cerevisiae deletion strains, locus YDL192W, strain arf1, hits give low values",0.997
same,normalized growth,"S. cerevisiae deletion strains, locus YDR101C, strain arx1, hits give low values",0.991
same,normalized growth,"S. cerevisiae deletion strains, locus YDR150W, strain NUM1, hits give low values",1.01
same,normalized growth,"S. cerevisiae deletion strains, locus YDR162C, strain NBP2, hits give low values",0.997
same,normalized growth,"S. cerevisiae deletion strains, locus YDR318W, strain mcm21, hits give low values",0.98
same,normalized growth,"S. cerevisiae deletion strains, locus YDR388W, hits give low values",0.981
same,normalized growth,"S. cerevisiae deletion strains, locus YDR502C, strain sam2, hits give low values",1
same,normalized growth,"S. cerevisiae deletion strains, locus YEL061C, strain CIN8, hits give low values",0.996
same,normalized growth,"S. cerevisiae deletion strains, locus YER110C, hits give low values",0.991
same,normalized growth,"S. cerevisiae deletion strains, locus YER155C, strain BEM2, hits give low values",0.983
same,normalized growth,"S. cerevisiae deletion strains, locus YER167W, strain BCK2, hits give low values",1.01
same,normalized growth,"S. cerevisiae deletion strains, locus YGL078C, strain dbp3, hits give low values",1
same,normalized growth,"S. cerevisiae deletion strains, locus YGL086W, strain mad1, hits give low values",0.988
same,normalized growth,"S. cerevisiae deletion strains, locus YGL248W, strain PDE1, hits give low values",0.998
same,normalized growth,"S. cerevisiae deletion strains, locus YGR078C, strain PAC10, hits give low values",0.996
same,normalized growth,"S. cerevisiae deletion strains, locus YGR135W, strain pre9, hits give low values",0.991
same,normalized growth,"S. cerevisiae deletion strains, locus YGR229C, strain SMI1, hits give low values",1
same,normalized growth,"S. cerevisiae deletion strains, locus YGR252W, strain gcn5, hits give low values",0.946
same,normalized growth,"S. cerevisiae deletion strains, locus YHR030C, strain SLT2, hits give low values",0.998 and 1.01
same,normalized growth,"S. cerevisiae deletion strains, locus YHR079C, strain IRE1 (second series), hits give low values",0.987
same,normalized growth,"S. cerevisiae deletion strains, locus YHR079C, strain IRE1, hits give low values",1.01
same,normalized growth,"S. cerevisiae deletion strains, locus YHR094C, strain hxt1, hits give low values",0.98
same,normalized growth,"S. cerevisiae deletion strains, locus YHR129C, strain ARP1, hits give low values",0.988
same,normalized growth,"S. cerevisiae deletion strains, locus YHR200W, strain rpn10, hits give low values",0.981
same,normalized growth,"S. cerevisiae deletion strains, locus YIL066C, strain RNR3, hits give low values",0.989
same,normalized growth,"S. cerevisiae deletion strains, locus YIL073C, strain SPO22, hits give low values",0.884
same,normalized growth,"S. cerevisiae deletion strains, locus YIL125W, strain kgd1, hits give low values",0.996
same,normalized growth,"S. cerevisiae deletion strains, locus YIR030C, strain dcg1, hits give low values",0.997
same,normalized growth,"S. cerevisiae deletion strains, locus YJL095W, strain BCK1, hits give low values",0.949 and 1.01
same,normalized growth,"S. cerevisiae deletion strains, locus YJL134W, strain LCB3, hits give low values",0.988
same,normalized growth,"S. cerevisiae deletion strains, locus YJL168C, strain set2, hits give low values",0.977
same,normalized growth,"S. cerevisiae deletion strains, locus YJL187C, strain SWE1 (second series), hits give low values",0.992
same,normalized growth,"S. cerevisiae deletion strains, locus YJR043C, strain POL32, hits give low values",1
same,normalized growth,"S. cerevisiae deletion strains, locus YJR066W, strain TOR1, hits give low values",0.963
same,normalized growth,"S. cerevisiae deletion strains, locus YJR075W, strain HOC1, hits give low values",0.996
same,normalized growth,"S. cerevisiae deletion strains, locus YKL009W, strain mrt4, hits give low values",0.997
same,normalized growth,"S. cerevisiae deletion strains, locus YKL068W, hits give low values",0.997
same,normalized growth,"S. cerevisiae deletion strains, locus YKL085W, strain MDH1 (second series), hits give low values",0.989
same,normalized growth,"S. cerevisiae deletion strains, locus YKL085W, strain MDH1, hits give low values",0.989
same,normalized growth,"S. cerevisiae deletion strains, locus YKL190W, strain CNB1, hits give low values",0.99
same,normalized growth,"S. cerevisiae deletion strains, locus YKR001C, strain vps1, hits give low values",0.947
same,normalized growth,"S. cerevisiae deletion strains, locus YLR039C, strain RIC1, hits give low values",0.876
same,normalized growth,"S. cerevisiae deletion strains, locus YLR058C, strain SHM2, hits give low values",0.988
same,normalized growth,"S. cerevisiae deletion strains, locus YLR102C, strain apc9, hits give low values",0.988
same,normalized growth,"S. cerevisiae deletion strains, locus YLR113W, strain HOG1, hits give low values",1.05
same,normalized growth,"S. cerevisiae deletion strains, locus YLR262C, strain YPT6, hits give low values",0.936
same,normalized growth,"S. cerevisiae deletion strains, locus YLR268W, strain sec22, hits give low values",0.972
same,normalized growth,"S. cerevisiae deletion strains, locus YLR330W, strain CHS5, hits give low values",0.988
same,normalized growth,"S. cerevisiae deletion strains, locus YLR342W, strain FKS1 (second series), hits give low values",0.951
same,normalized growth,"S. cerevisiae deletion strains, locus YLR371W, strain rom2, hits give low values",1
same,normalized growth,"S. cerevisiae deletion strains, locus YLR418C, strain cdc73, hits give low values",0.987
same,normalized growth,"S. cerevisiae deletion strains, locus YML016C, strain PPZ1, hits give low values",0.969
same,normalized growth,"S. cerevisiae deletion strains, locus YML032C, strain rad52, hits give low values",1.01
same,normalized growth,"S. cerevisiae deletion strains, locus YML124C, strain tub3, hits give low values",0.994
same,normalized growth,"S. cerevisiae deletion strains, locus YMR078C, strain ctf18, hits give low values",0.974
same,normalized growth,"S. cerevisiae deletion strains, locus YMR223W, strain ubp8, hits give low values",0.981
same,normalized growth,"S. cerevisiae deletion strains, locus YMR263W, strain SAP30, hits give low values",0.999
same,normalized growth,"S. cerevisiae deletion strains, locus YMR307W, strain GAS1, hits give low values",0.924
same,normalized growth,"S. cerevisiae deletion strains, locus YNL067W, strain RPL9B, hits give low values",0.997
same,normalized growth,"S. cerevisiae deletion strains, locus YNL128W, strain TEP1, hits give low values",1.01
same,normalized growth,"S. cerevisiae deletion strains, locus YNL153C, strain GIM3, hits give low values",0.989
same,normalized growth,"S. cerevisiae deletion strains, locus YNL183C, strain NPR1, hits give low values",0.977
same,normalized growth,"S. cerevisiae deletion strains, locus YNL233W, strain BNI4, hits give low values",0.987
same,normalized growth,"S. cerevisiae deletion strains, locus YNL250W, strain rad50, hits give low values",0.997
same,normalized growth,"S. cerevisiae deletion strains, locus YNL271C, strain bni1, hits give low values",0.991
same,normalized growth,"S. cerevisiae deletion strains, locus YNL298W, strain CLA4, hits give low values",0.996
same,normalized growth,"S. cerevisiae deletion strains, locus YNL307C, strain MCK1, hits give low values",0.836 (active)
same,normalized growth,"S. cerevisiae deletion strains, locus YNL322C, strain KRE1, hits give low values",1
same,normalized growth,"S. cerevisiae deletion strains, locus YNR052C, strain pop2, hits give low values",0.982
same,normalized growth,"S. cerevisiae deletion strains, locus YOL006C, strain TOP1, hits give low values",0.903
same,normalized growth,"S. cerevisiae deletion strains, locus YOL012C, strain htz1",1.05
same,normalized growth,"S. cerevisiae deletion strains, locus YOL147C, strain pex11, hits give low values",0.986
same,normalized growth,"S. cerevisiae deletion strains, locus YOR061W, strain CKA2, hits give low values",0.98
same,normalized growth,"S. cerevisiae deletion strains, locus YOR069W, strain VPS5, hits give low values",0.991
same,normalized growth,"S. cerevisiae deletion strains, locus YOR136W, strain idh2, hits give low values",1
same,normalized growth,"S. cerevisiae deletion strains, locus YOR144C, strain elg1, hits give low values",0.988
same,normalized growth,"S. cerevisiae deletion strains, locus YOR184W, strain ser1, hits give low values",0.984
same,normalized growth,"S. cerevisiae deletion strains, locus YOR231W, strain MKK1, hits give low values",1.03
same,normalized growth,"S. cerevisiae deletion strains, locus YOR316C, strain cot1, hits give low values",0.991
same,normalized growth,"S. cerevisiae deletion strains, locus YPL055C, strain LGE1, hits give low values",0.996
same,normalized growth,"S. cerevisiae deletion strains, locus YPL241C, strain CIN2, hits give low values",0.997
same,normalized growth,"S. cerevisiae deletion strains, locus YPL256C, strain CLN2, hits give low values",1.03
same,normalized growth,"S. cerevisiae deletion strains, locus YPR119W, strain clb2, hits give low values",0.984
same,normalized growth,"S. cerevisiae deletion strains, locus YPR141C, strain kar3, hits give low values",1
same,normalized growth,"S. cerevisiae deletion strains, locus YPR163C, strain tif3, hits give low values",0.993
same,normalized growth,"S. cerevisiae deletion strains, locus YPR167C, strain met16, hits give low values",0.995
same,normalized growth,"S. cerevisiae deletion strains, strain wtn01, hits give low values",0.998
same,normalized growth,"S. cerevisiae strains, strain wild type, hits give low values",0.999
